IL-1B inflam inh: blocks inflammasome-driven IL-1 beta release; THP-1 LPS/ATP IL-1B secretion, AlphaLISA, 16 h; stronger effect = lower value; activity change, % at 57.5 µM; actives 4.7% (n = 360,000); in the data active = activity change below about -50%; inconclusive = mostly about -30% to -49%
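THP-1 cells pretreated 1 hr with compounds (up to 57.5 uM final), then stimulated with LPS (250 ng/mL final) plus ATP (1.25 mM final); secreted IL-1B measured by AlphaLISA after 16 hr, decreased signal indicating inhibition.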
HT1080NT lethal: kills 2HG-producing HT-1080-NT fibrosarcoma cells; AID 686970; Potency, µM (doses to about 46.1 µM), for the others: top-dose activity, negative = less viability, hits mostly cytotoxic; actives 1.6% (n = 360,000); HT-1080-NT fibrosarcoma viability, CellTiter-Glo ATP luminescence, 48 h;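 also: NT is the 2HG producing partner of a matched IDH1 knockdown line; potency is read from the fitted curve at half-maximal effect; 0% = DMSO-treated cells and -100% = media-only wells without cells; nearly all actives have a fitted effect of over 55% in size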
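Read-out is CellTiter-Glo luminescence after 10 minutes at room temperature, following 48 hours' compound treatment of HT-1080-NT cells (750 cells/well, RPMI, 5% FBS, 37 degrees C).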
TDP1 cell CPT: DT40-hTDP1 cell growth loss with CPT | chicken DT40 Tdp1-/-;hTDP1 cells + 20 nM CPT, ATP luminescence, 48 h | Potency, µM (top dose mostly 46.2 µM), for inactives: at the top dose activity change, negative = growth inhibition, usual class: inhibitors | actives 12% (n = 420,000) | AID 686979; also: potency is read from the fitted curve at half-maximal effect; nearly all actives have a fitted effect of over 55% in size
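Cell growth measured by CellTiter-Glo luminescence after a minimum 48 h, 37 C compound exposure with 20 nM CPT in Tdp1-knockout DT40 cells stably expressing hTDP1, seeded 400/well; qHTS titration format.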
ELG1 DNA repair: blocks ELG1-dependent DNA repair in HEK293T cells | AID 504467 | Potency, µM (series often up to 46.1 µM), without a hit: top-dose activity change, negative = inhibition, actives largely listed as inhibitors | HEK293T ELG1-luciferase reporter, luminescence, 16 h; DNA damage induced by 5-fluorouridine | actives 2.3% (n = 330,000); also: potency is read from the fitted curve at half-maximal effect; nearly all actives have a fitted effect of over 55% in size
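Overnight (16 hr) co-exposure of 2,000 cells/well to 5-fluorouridine and compound at 37 °C preceded detection. Luciferase was quantified via ONE-Glo luminescence; loss of signal denotes inhibition.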
DT40 TDP1 no CPT: qHTS for Inhibitors of human tyrosyl-DNA phosphodiesterase 1 (TDP1): qHTS in cells in absence of CPT | DT40 Tdp1-/- hTDP1 cells, no CPT, ATP luminescence, 48 h | Potency, µM (top dose mostly 46.2 µM), inactives show at the top dose activity change, negative = growth inhibition, actives largely listed as inhibitors | actives 15% (n = 420,000) | AID 686978, 2013; also: potency is read from the fitted curve at half-maximal effect; nearly all actives have a fitted effect of over 55% in size
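Compound effects on proliferation are scored in DT40 Tdp1-/-;hTDP1 cells in the absence of CPT. ATP levels (CellTiter-Glo luminescence) are recorded after a ≥48 hr, 37 °C incubation.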
HT1080 IDH1KD tx: toxicity to HT-1080 IDH1 knockdown cells (counter line) | HT-1080 IDH1 knockdown viability, ATP luminescence, 48 h | actives 2% (n = 360,000) | Potency, µM (top dose mostly 46.1 µM), for the others: top-dose activity, negative = toxicity, hits mostly cytotoxic;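 also: potency is read from the fitted curve at half-maximal effect; 0% = DMSO wells and -100% = cell-free medium wells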
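Cytotoxicity counter-line: IDH1KD HT-1080, 48 h, CellTiter-Glo. Curves classed by r2, magnitude and activity.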
Numbers without * were called inactive; ? = inconclusive; · = no result shown. The list is not random: actives were taken first. Their share in the collection is about 19%. Unless noted, calls follow the shape of the dose curve; as a rule, active = well fitted curve in the direction sought with a large enough effect; inconclusive = small, poorly fitted or top-dose-only effect, or another doubt; inactive = no such curve, though single readings can be large; an effect the other way counts as inactive or inconclusive. Unless noted, % is scaled to controls: 0 for no effect and ±100 for the full control effect.

SMILES	IL-1B inflam inh	HT1080NT lethal	TDP1 cell CPT	ELG1 DNA repair	DT40 TDP1 no CPT	HT1080 IDH1KD tx
O=C(CN1CCN(S(=O)(=O)c2ccccc2)CC1)Nc1ccnn1C1CCCC1	-5.6	-0.7%	-28.4%	-9.1%	?	-0.5%
COc1ccc(OC)c(-c2cc(C(=O)Nc3c(C)nn(Cc4ccccc4C)c3C)no2)c1	?	-11.1%	10µM*	25.9µM*	10µM*	-24.2%
O=[N+]([O-])c1ccc(COc2cccc(CN3CCCCC3)c2)cc1	-3.9	-0.9%	?	·	16.4µM*	2.3%
Cc1nc(=O)c(-c2ccccc2)c(C)n1-c1ccccc1	9.9	-5.2%	3.9%	5.7%	20.6%	0.9%
CCCCN(CC)C(=O)Cn1ncc2c3ccccc3n(CCC)c2c1=O	-20.6	-20.4%	?	-13.5%	23.1µM*	-19.0%
Cc1cccc(NC(=O)Cn2c(=O)n(CCc3ccccc3)c(=O)c3sc4ccccc4c32)c1	·	·	16.4µM*	·	23.1µM*	·
Nc1ccccc1Nc1cc(-c2ccccc2)nn1-c1ccccc1	-8.9	-5.2%	23.1µM*	?	20.6µM*	-12.2%
CC(=O)Nc1ccc(-c2ccnc3c2CC(C(=O)NCCc2ccccc2)O3)cc1 (centres undefined)	53.5	-14.5%	?	·	?	0.0%
CCOC(=O)C(C(=O)Nc1ccccc1)C1CCCCC1 (centres undefined)	-21.0	-13.8%	1.4%	0.0%	-4.3%	-9.7%
COc1cc(C(=S)N2CCCCC2)ccc1OCC(=O)Nc1ccccc1Cl	-70.3*	?	?	2.9%	23.1µM*	-7.5%
CCC1CCCCN1CC(=O)Nc1cc(C)c2c(=O)oc3ccccc3c2n1 (centres undefined)	·	·	18.1%	·	-8.6%	·
COc1ccc(Nc2nc(-c3ccccc3O)nc3ccccc23)cc1	·	?	?	?	18.4µM*	?
CN(C(=O)c1cccc(NC(=O)Cc2cccc(NC(=O)C3CCCN(C(=O)C4CCC4)C3)c2)c1)C1CCC1 (centres undefined)	7.2	-0.4%	?	·	23.1µM*	2.6%
COc1ccccc1N1CC(C(=O)Nc2nnc(SCC(=O)N3CCOCC3)s2)CC1=O (centres undefined)	0.5	-8.2%	7.2%	0.2%	-2.6%	14.9%
CCOC(=O)c1c(-c2ccc(OC)cc2)oc2c1C(OC(C)=O)CCC2 (centres undefined)	-1.5	16.9%	?	·	20.6µM*	7.0%
CCCCN(CC)CCNC(=O)c1cn(-c2ccc(Cl)cc2)c(=O)c2ccccc12	0.0	-8.4%	-29.1%	-1.4%	?	-19.9%
CN1CCN(C(c2ccc(Br)cc2)c2cc(Cl)c3cccnc3c2O)CC1 (centres undefined)	-105.8*	?	16.4µM*	?	14.6µM*	?
CCOc1cc(C(=S)N2CCOCC2)ccc1OS(=O)(=O)c1ccc(OC)cc1	-28.5	-3.9%	-3.7%	?	?	-10.3%
COc1ccc(CC(=O)NCCc2csc(-c3ccc(Cl)cc3)n2)cc1	·	·	18.4µM*	·	16.4µM*	·
COc1nc(NCCO)nc(Nc2ccccc2F)n1	15.4	4.9%	9.5%	?	4.4%	0.7%
O=C(c1ccc(-c2ccc([N+](=O)[O-])cc2)o1)N1CCCCCCC1	-53.8*	?	11.6µM*	?	10.3µM*	-5.2%
CC(=O)N/C(=C\c1ccccc1)C(=O)OC(C)C(=O)NCc1ccccc1 (centres undefined)	4.5	0.5%	-10.8%	-3.0%	-18.9%	1.5%
C[C@@]12C(=O)Nc3ccc(F)cc3C(=O)N1[C@H]1c3cc(Br)ccc3OC[C@@H]1[C@@H]2c1ccccc1	-8.0	?	?	-6.8%	23.1µM*	?
C=CCC(CC=C)(CNC(=O)C(=O)Nc1ccc(C(=O)OCC)cc1)c1ccccc1	·	·	-11.5%	·	-25.5%	·
Nc1ccc(S(=O)(=O)NC2(C(F)(F)F)NC(=O)N(c3cccc(Cl)c3)C2=O)cc1 (centres undefined)	·	·	12.6%	·	5.7%	·
SMILES	IL-1B inflam inh	HT1080NT lethal	TDP1 cell CPT	ELG1 DNA repair	DT40 TDP1 no CPT	HT1080 IDH1KD tx
COc1cccc(C(=O)OCC(=O)NC23CC4CC(CC(C4)C2)C3)c1	-1.2	-0.6%	-10.8%	0.0%	-8.1%	9.7%
COc1ccc(C2CC3(CC(C)(C)NC(SC)=N3)Oc3cc(O)cc(C)c32)cc1 (centres undefined)	?	?	4.61µM*	15.9%	5.17µM*	?
Cc1ccc2c(c1)C(=O)C(=O)N2CC(=O)Nc1ccccc1NC(=O)c1ccccn1	38.9	?	5.17µM*	-11.0%	5.8µM*	-3.0%
O=C1NC[C@H](Cc2ccccc2)N(C[C@@H]2CCCN2C[C@H](Cc2ccc(O)cc2)N2C[C@H](Cc3ccccc3)N(CC3CCCCCC3)C(=O)C2=O)C1=O	-82.6*	?	?	·	?	?
O=C(CCCc1ccccc1)N1CCN(C2CCCCC2)CC1	-8.8	-6.8%	?	?	?	0.6%
O=C(NCCCN1CCCC1=O)C1CCN(S(=O)(=O)c2cccc(C(F)(F)F)c2)CC1	9.9	-0.7%	-15.8%	15.5%	-22.7%	0.1%
CCN(CC)C(=O)c1c2c(nc3ccccc13)-c1ccccc1CC2	?	-5.3%	?	?	?	?
COc1cccc(COc2cc3ccccc3nc2C)c1	-17.0	-4.7%	10.3µM*	?	9.2µM*	-19.6%
COCC(=O)Oc1cc(-c2ccc(C)cc2C)c(OC(=O)COC)c(-c2ccc(C)cc2C)c1	?	-24.4%	10.3µM*	·	9.2µM*	?
Cc1ccc(CSCC(=O)N(C)CC(=O)Nc2ccccc2Cl)cc1	0.8	1.4%	-7.5%	3.1%	?	0.6%
CCCCN1C(=O)C(=O)N(CC(=O)c2cc(C)n(-c3cc(C)on3)c2C)C1=O	-19.8	3.2%	-8.0%	28.3%	8.7%	-0.9%
Cc1cc2cc(CN(Cc3ccc4c(c3)OCO4)Cc3nnnn3C3CCCC3)c(=O)[nH]c2cc1C	-5.8	5.3%	16.4µM*	?	13µM*	-0.6%
CC(C)Oc1ccc(CN2CCC2(C)C(=O)Nc2cccc3cccnc23)cc1 (centres undefined)	-21.0	?	18.4µM*	·	?	?
CC[C@]12c3[nH]c4ccccc4c3CCN1C(=O)C(CC(=O)NC/C=C(\C)CCC=C(C)C)C[C@@H]2C(=O)N1CCN(C(=O)c2ccco2)CC1 (some centres undefined)	-52.7*	-29.8%	16.4µM*	-4.5%	?	?
Cc1ccc(C)c(N2CCN(C(=O)c3cc(S(=O)(=O)N4CCCCC4)cn3C)CC2)c1	·	·	20.6µM*	·	18.4µM*	·
